Measurements reported in PubChem BioAssay (NCI).
This is part of a sample that, as a whole, favours compounds with a hit. Of some 83,000 tested, about 20% had one in any assay.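 The endpoint reported here, percent growth, reads 100 for growth as untreated, 0 for no net growth and -100 for all cells dead.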 Unmarked numbers belong to inactive results. Activity calls are given as the source filed them. How the source made its calls: active means growth percent below 10; inactive means the rest.

How the values were obtained:
Test in all cases: NCI-60 one-dose screen, 48 h (100 = growth as untreated, 0 = no growth, -100 = all killed)
Settings in all cases: 10 µM unless noted
T-47D breast = tested on: T-47D breast
BT-549 breast = tested on: BT-549 breast
MDA-MB-435 melanoma = tested on: MDA-MB-435 melanoma
SW-620 colon = tested on: SW-620 colon
MCF7 breast = tested on: MCF7 breast
HCT-116 colon = tested on: HCT-116 colon
HCC-2998 colon = tested on: HCC-2998 colon
KM12 colon = tested on: KM12 colon

| Compound | growth (T-47D breast) | growth (BT-549 breast) | growth (MDA-MB-435 melanoma) | growth (SW-620 colon) | growth (MCF7 breast) | growth (HCT-116 colon) | growth (HCC-2998 colon) | growth (KM12 colon) |
| --- | --- | --- | --- | --- | --- | --- | --- | --- |
| COc1cc(-c2nc(SCCC(C)C)nc(Nc3ccccc3Cl)c2C#N)cc(OC)c1OC | 81.5% | 88.4% | 96.6% | 102% | 85.7% | 89.3% | 109% | 96.3% |
| N#C/C(=C\c1ccc2ccccc2c1)c1cc2ccccc2[nH]1 | 32.9% | 59.8% | -19% (active) | 15.8% | 14.4% | 16.8% | 60.4% | 25.5% |
| C#Cc1cccc(Nc2ncnc3ccc(-c4cnc(N)nc4)cc23)c1 | 5.19% (active) | 28.9% | 43.2% | 60.9% | 15.7% | 47.9% | 64.7% | 68.6% |
| Cc1ccc(Sc2nnc(/N=C3\C(=O)Nc4ccccc43)s2)cc1 | 107% | 116% | 103% | 96.2% | 101% | 104% | 116% | 98.1% |
| CC(C)(C)n1cc(-c2ccnc(NCCNS(=O)(=O)c3cccc(F)c3)c2)c(-c2ccccc2)n1 | 44.2% | 93% | 99.8% | 94.2% | 67.8% | 79% | 91% | 93.5% |
| COc1cc(OC)cc(C2=C3CC[C@@H]4[C@H](CC[C@]5(C)C(=O)CC[C@@H]45)C3=CC3C(O)c4cccnc4N4C(=O)COC234)c1 (some centres not stated) | 107% | 94.7% | 104% | 103% | 103% | 97% | 96.6% | 102% |
| CC1(c2ccccc2O)NN=C(/N=C/c2cccc([N+](=O)[O-])c2)N1C(Cc1c[nH]c2ccccc12)C(=O)O (configuration not stated) | 91.1% | 97.5% | 106% | 94.9% | 77.3% | 87% | 97.8% | 96.4% |
| C=C(C)[C@@H]1CC[C@]2(C(=O)NCCNCCN)CC[C@]3(C)[C@H](CC[C@@H]4[C@@]5(C)C/C(=C/c6ccncc6)C(=O)C(C)(C)[C@@H]5CC[C@]43C)[C@@H]12 | 80.8% | 95.2% | 92.7% | 92.7% | 97.6% | 83.7% | 91.6% | 96.9% |
| C=C(C)[C@@H]1CC[C@]2(C)[C@H](CC=C3[C@@H]4[C@H](C)[C@@H](C)CC[C@]4(CO)CC[C@]32C)[C@@]1(C)CCCN | -34.1% (active) | 55.3% | -60.3% (active) | -74.8% (active) | 0.962% (active) | -57.8% (active) | -93.3% (active) | -41.3% (active) |
| O=C1C(Cl)=C(Oc2ccccc2)C(=O)c2ccccc21 | -0.942% (active) | 70.8% | 108% | 47.6% | 73% | 29.3% | 66.5% | 27.1% |
| CN(C)C1CCN(Cc2ccc(NC(=O)c3cncc(C#Cc4cnc(N)c5ncccc45)c3)cc2C(F)(F)F)CC1 | 93.7% | 104% | -2.09% (active) | 68.1% | 73.6% | 86.7% | 99.6% | 9.65% (active) |
| Fc1cccc(CNc2c3ccccc3nc3ccccc23)c1F | 68.3% | 90.6% | 87.3% | 41.4% | 29.8% | 17.5% | 58.4% | 87% |
| C[C@H](NC(=O)[C@@H](C)N)[C@H](Oc1ccc2c(cnn2-c2ccc(F)cc2)c1)c1ccc2c(c1)OCCO2 | 36.2% | 32.9% | 45.4% | 62% | 46.4% | 38.6% | 28.1% | 36.1% |
| O=C1c2cc(Cl)ccc2S(=O)(=O)c2c(NCCCNCCO)nc3ccccc3c21 | -60% (active) | 21.7% | 2.67% (active) | -74.6% (active) | -16.2% (active) | -78% (active) | 78.5% | 20.1% |
| C=C(C)[C@@H]1CC[C@]2(C(=O)OC)CC[C@]3(C)[C@H](CC[C@@H]4[C@@]5(C)C/C(=C/NC(N)=S)C(=O)C(C)(C)[C@@H]5CC[C@]43C)[C@@H]12 | 60.9% | 126% | 93.7% | 87.3% | 80.7% | 74.4% | 99.4% | 82.6% |
| O=[N+]([O-])c1ccc(N/N=C(/C(=N/Nc2ccc([N+](=O)[O-])cc2)c2ccccc2)c2ccccc2)cc1 | 88.8% | 102% | 86.4% | 47.6% | 60.2% | 51.7% | 105% | 106% |
| CSc1nc2sc3c(c2c(=O)n1-c1ccc([N+](=O)[O-])cc1)CCCCC3 | 89% | 102% | 97% | 95.4% | 86.2% | 84.4% | 104% | 101% |
| CN1CCN(c2ccc(NC(=O)c3cncnc3Nc3ccc(OCc4ccccn4)c(Cl)c3)cc2)CC1 | 53.7% | 77.9% | -60.2% (active) | 4.15% (active) | 26.5% | -48% (active) | 67.4% | 49.3% |
| CC1=C(CCC(C)N(C)Cc2ccc(OCCCN3CCCC3)cc2)C(C)(C)CCC1 (configuration not stated) | -43.1% (active) | 55.6% | -77.9% (active) | 21.3% | -33.3% (active) | 10.7% | -31% (active) | 27.6% |
| O=C1/C(=C/c2ccc(F)cc2)COc2ccc(O)c(O)c21 | 4.43% (active) | 3.57% (active) | 1.65% (active) | -44.8% (active) | 17.7% | -3.28% (active) | 19.9% | 1.7% (active) |
| COC(=O)c1n[nH]c2ccc3nc(-c4cn[nH]c4C(F)(F)F)c4c(c3c12)CCCC4 | 57% | 35.5% | 39.3% | 28.3% | 53% | 22.9% | 15.7% | 26.8% |
| C=C1C(=O)O[C@H]2[C@H]1CC/C(COC(=O)N[C@H]1C[C@H](O[C@H]3C[C@](O)(C(=O)CO)Cc4c(O)c5c(c(O)c43)C(=O)c3c(OC)cccc3C5=O)O[C@@H](C)[C@H]1O)=C\CC[C@@]1(C)O[C@@H]21 | 29.7% | 22.7% | 66% | 1.42% (active) | 12.1% | 7.69% (active) | 99.3% | 90.1% |
| O=C(O)CCCN1C(=O)/C(=C/C(Cl)=C/c2ccccc2)SC1=S | 45.3% | 7.71% (active) | -14.9% (active) | 7.33% (active) | 14.2% | -54.2% (active) | 5.79% (active) | 13.6% |
| O=C1/C(=C/c2ccc(F)cc2)COc2ccc(O)cc21 | 86.6% | 78.2% | 62.9% | 26% | 7.92% (active) | 23.6% | 90% | 45.9% |
| O=C1/C(=C/c2ccccc2Br)COc2ccc(O)c(O)c21 | -7.17% (active) | 14.7% | 2.78% (active) | 5.6% (active) | 20.9% | -3.23% (active) | 44.2% | -7.57% (active) |
| C=C(CNCCc1ccc(O)cc1)[C@@H]1CC[C@]2(CO)CC[C@]3(C)[C@H](CC[C@@H]4[C@@]5(C)CCC(NCCO)C(C)(C)[C@@H]5CC[C@]43C)[C@@H]12 (some centres not stated) | -64.2% (active) | -68.1% (active) | -92.1% (active) | -82.4% (active) | -72.3% (active) | -92.5% (active) | -84.3% (active) | -25.8% (active) |
| CN1CCN(C(=O)c2ccc(NC(=O)Nc3ccc(-c4nc(N5CCOCC5)c5cccn5n4)cc3)cc2)CC1 | -34.3% (active) | -9.61% (active) | 0.865% (active) | 11% | 5.32% (active) | 7.02% (active) | 5.54% (active) | 9.01% (active) |
| COc1cccc(NC(=O)Cn2cc(CN3CCN(c4ccnc5cc(Cl)ccc45)CC3)nn2)c1 | 70.7% | 77.2% | 96.7% | 88.8% | 86.7% | 97% | 93% | 78.4% |
| CC(C)NC1CCC(Nc2ccnc3cc(Cl)ccc23)CC1 (configuration not stated) | 80.3% | 88.8% | 96% | 91.7% | 93.3% | 76.6% | 101% | 110% |
